Rows were chosen to be rich in hits. Some 1.6% of all compounds tested hit in one or more screens of this group.
ATG4B inhibitor: ATG4B protease inhibitors, primary screen, biochemical, fluorescence, uHTS | Cysteine protease ATG4B (Homo sapiens), Q9Y4P1 | ATG4B cleavage of LC3-PLA2, NBD-HPC fluorescence, 1 h | inhibition, % at 8.33 µM | 340,000 tested, 0.51% active | AID 504462, 2011; in the data active = inhibition above about 40%
VLA-4 inh: inhibition in human VLA-4 binding assay, primary screen, VLA-4 allosteric modulator project, MLPCN library, flow cytometry, VLA-4 expressing cells | ligand binding flow cytometry | 330,000 tested, 0.2% active | AID 2557, 2010 | inhibition, % (about 7 µM as worked out from the volumes in the protocol) | Integrin alpha-4 (Homo sapiens), P13612; in the data active = inhibition above about 50%
PKA-R2B act: activators of PKA-R2B holoenzyme, primary screen, biochemical, fluorescence polarization, Cy5-IP20, human; PKA-R2B holoenzyme dissociation; R2B truncated from residue 108, S112A mutant; 0% DMSO only, 100% 113 µM cGMP; activation, % at 11.4 µM; 340,000 tested, 0.079% active; AID 504700, 2011;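 active = activation above a cutoff set at the mean over all compounds plus 3 SD, cut at about 18% in these data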;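 also: higher means more holoenzyme dissociation and a rise in polarization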
PKA-R1A activ: activators of PKA-R1A holoenzyme, primary screen, biochemical, fluorescence polarization, Cy5-IP20, bovine R1A, mouse PKAc. cAMP-dependent protein kinase type I-alpha regulatory subunit (Bos taurus) + …. PKA-R1A dissociation; scaled: DMSO 0%, 113 µM cGMP 100%. activation, % at 11.4 µM. 340,000 tested, 0.083% active. AID 504707, 2011;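 active = percent activation above the mean of all tested compounds plus 3 SD, cut at about 19% in these data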;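 also: higher means more PKAc released from R1A so a rise in polarization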
NRP1-CendR mod: modulators of CendR peptide binding to NRP-1, primary screen, biochemical, fluorescence polarization, uHTS | 360,000 tested, 0.85% active | Neuropilin-1 (Homo sapiens), O14786 | inhibition, % at 25 µM | FAM-RPARPAR peptide binding to NRP-1 | AID 602438, 2012;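 active = inhibition or corrected inhibition above about 18%, plus a signal ratio from 0.5 to 1.5, limit read from the data, passing the limit was not always enough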
Target sequence (O14786 whole entry, looked up): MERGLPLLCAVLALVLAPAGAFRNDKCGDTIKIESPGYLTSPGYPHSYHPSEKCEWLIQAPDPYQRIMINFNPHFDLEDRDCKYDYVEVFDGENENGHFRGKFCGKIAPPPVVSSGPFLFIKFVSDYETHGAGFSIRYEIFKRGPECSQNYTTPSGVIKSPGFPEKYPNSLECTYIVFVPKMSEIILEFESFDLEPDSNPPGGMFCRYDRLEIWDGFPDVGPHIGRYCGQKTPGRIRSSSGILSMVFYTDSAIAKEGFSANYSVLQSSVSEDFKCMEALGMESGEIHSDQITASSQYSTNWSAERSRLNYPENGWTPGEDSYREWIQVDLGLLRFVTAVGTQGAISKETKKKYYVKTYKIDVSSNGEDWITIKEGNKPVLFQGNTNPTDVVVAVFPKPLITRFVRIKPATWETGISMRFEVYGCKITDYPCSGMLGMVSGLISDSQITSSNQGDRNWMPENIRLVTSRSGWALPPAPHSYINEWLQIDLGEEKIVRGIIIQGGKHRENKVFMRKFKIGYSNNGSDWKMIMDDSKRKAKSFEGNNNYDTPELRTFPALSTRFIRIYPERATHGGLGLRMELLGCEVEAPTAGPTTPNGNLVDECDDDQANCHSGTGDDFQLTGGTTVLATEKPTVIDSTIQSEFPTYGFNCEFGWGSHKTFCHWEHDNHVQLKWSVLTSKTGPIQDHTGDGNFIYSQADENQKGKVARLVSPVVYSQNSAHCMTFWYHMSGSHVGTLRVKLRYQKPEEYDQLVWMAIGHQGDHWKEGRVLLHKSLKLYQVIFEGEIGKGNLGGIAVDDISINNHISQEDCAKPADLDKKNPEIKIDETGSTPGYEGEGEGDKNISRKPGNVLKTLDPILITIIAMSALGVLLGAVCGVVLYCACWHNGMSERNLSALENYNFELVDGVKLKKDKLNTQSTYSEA
Numbers stand for hits; 0 = inactive; - = no result shown; ! = a repeat was not active.

SMILES | ATG4B inhibitor | VLA-4 inh | PKA-R2B act | PKA-R1A activ | NRP1-CendR mod
COC(=O)c1cccc(N2C(=O)C[C@](Sc3ccc(C)cc3)(C(=O)OC)[C@H]2c2ccccc2)c1 | - | - | - | - | 0
O=C(Nc1ccccc1N1CCCCC1)c1cc(S(=O)(=O)N2CCOCC2)ccc1Cl | 0 | 0 | 0 | 0 | 0
Cc1cccc(N2CCN(C(=O)CCC(=O)N3CC(C)Oc4ccc(C)cc43)CC2C)c1 (stereo not drawn) | 0 | 0 | 0 | 0 | 0
COCCNS(=O)(=O)c1cc(-c2nn(C)c(=O)c3ccccc23)ccc1C | 0 | 0 | 0 | 0 | 0
FC(F)(F)c1cc(-c2ccccc2)nc(NCc2cccnc2)n1 | 0 | 0 | 0 | 0 | 0
CCc1nc2c(OCc3ccccc3C)cccn2c1N(C)C(=O)CC(C)C | - | - | - | - | 0
CCCCc1ccc(NC(=O)Nc2cc(C)nn2C)cc1 | 0 | 0 | 0 | 0 | 0
O=C(CC[C@H]1O[C@@H](n2cnc3c(NC(=O)c4ccccc4)ncnc32)[C@H](O)[C@@H]1O)NCc1nc2ccccc2[nH]1 | - | - | - | - | 0
CCOC(=O)N1CCN(C(=O)c2cc3n(n2)C(C(F)(F)F)CC(c2ccc4c(c2)OCO4)N3)CC1 (stereo not drawn) | 0 | 0 | 0 | 0 | 21.8
COC(=O)C1CC2(C(=O)OC)CC(C(=O)OC)(CC(C(=O)OC)C2=O)C1=O (stereo not drawn) | 0 | - | 0 | 0 | 26
CCc1ccc(-c2cc3c(=O)n(CC(=O)NCCCN4CCN(CC)CC4)nc(C)n3n2)cc1 | 0 | 0 | 0 | 0 | 24
Cc1ccc(S(=O)(=O)CC(=O)c2ccc3c(c2)OCCO3)cc1 | 0 | 0 | 0 | 0 | 0
COc1c(Cl)cc(C(=O)Nc2cccnc2)cc1Cl | - | - | 0 | 0 | 0
COc1cc2c(C#N)c(N3CCCC3)nc(N)c2c(N)n1 | 0 | 0 | 0 | 0 | 30!
COc1cc(OC)cc(C(=O)Nc2ccccc2S(=O)(=O)N2CCCC2OC(C)=O)c1 (stereo not drawn) | 0 | 0 | 0 | 0 | 18
CCc1nc2c(OCc3ccc(C(=O)OC)cc3)cccn2c1N(C)C(=O)CC(C)C | - | - | - | - | 25.8
Cc1ccc2cc(CN(c3ccccc3C)S(=O)(=O)c3ccccc3)c(=O)[nH]c2c1 | 0 | 0 | 0 | 0 | 25
COc1cccc2cc(CC(=O)c3ccccc3)c(=O)oc12 | 0 | 0 | 0 | 0 | 0
CC1(OC(=O)C2CCCC2)C(=O)C=C2C=C(c3ccsc3)OC=C2C1=O (stereo not drawn) | 0 | 0 | 0 | 0 | 0
CCOc1c2ccc(C(=O)NCc3ccc(OC(F)(F)F)cc3)cc2nn1CC | 0 | 0 | 0 | 0 | 0
COCCN(C(=O)c1ccc(C)c(S(=O)(=O)N2CCOCC2)c1)c1c(N)n(CC(C)C)c(=O)[nH]c1=O | 0 | - | 0 | 0 | 29
CCCn1nc(C(=O)NCC2COc3ccccc3O2)c2ccccc2c1=O (stereo not drawn) | 0 | 0 | 0 | 0 | 0
CCOC(=O)C1=CCN(S(=O)(=O)c2ccc(C)cc2)C1c1cccc(C)c1 (stereo not drawn) | - | - | - | - | 0
COC(=O)C[C@@H]1C=C[C@@H](NC(=O)CN(C)C)[C@@H](CO)O1 | - | - | - | - | 0
CN1OC[C@@H]2CN(Cc3ccccc3)[C@H](c3cccc(Oc4ccccc4)c3)C[C@@H]21 | 0 | - | 0 | 0 | 25.1
SMILES | ATG4B inhibitor | VLA-4 inh | PKA-R2B act | PKA-R1A activ | NRP1-CendR mod
CSc1cccc(CN2CCN(Cc3ccccc3)C(CCO)C2)c1 (stereo not drawn) | 0 | 0 | 0 | 0 | 24.3
CCCS(=O)(=O)c1nc(S(=O)(=O)c2ccc(C)cc2)c(N2CCC(C)CC2)s1 | 0 | 0 | 0 | 0 | 0
O=C(O)c1cc([N+](=O)[O-])ccc1Oc1ccccc1 | 0 | - | 0 | 0 | 26.2
C[C@@]12CCC3[C@@](CCC4[C@@]3(C)CCC[C@@]4(C)C(=O)Nc3ccc(Cl)cc3)(CC1=O)C2 (stereo partly drawn) | 0 | 0 | 0 | 0 | 26
Cc1ccc2oc(=O)c(/C=C(\O)c3ccccc3)nc2c1 | 0 | 0 | 0 | 0 | 41.6
COC(=O)c1ccc2c(c1)c(-c1ccccc1)c(-c1ccccc1)n2C | 0 | - | 0 | 0 | 32.1
COCCN(C(=O)COC(=O)c1ccc2c(c1)OCO2)c1c(N)n(Cc2ccccc2)c(=O)[nH]c1=O | - | - | 0 | 0 | 0
CCOc1ccc(NC(=O)CN2CCc3ccccc3C2)cc1 | 0 | 0 | 0 | 0 | 0
CC(C)CC(COCc1ccc([N+](=O)[O-])cc1)N1CCN(C(=O)c2ccc(C(F)(F)F)cc2)CCC1=O (stereo not drawn) | 0 | 0 | 0 | 0 | 23
COc1ccc(CC(=O)N/N=C/c2ccc(-c3cccc(C(=O)O)c3)o2)cc1OC | 0 | 0 | 0 | 0 | 0
COc1ccc(C2C(C(=O)Nc3ccc(F)cc3)=C(C)Nc3nc(CCCO)nn32)cc1 (stereo not drawn) | 0 | 0 | 0 | 0 | 20
O=C1c2ccccc2C(=O)c2[nH]cnc21 | 0 | 0 | 0 | 0 | 18
O=C(COc1ccc(S(=O)(=O)N2CCCC2)cc1)Nc1ccc2c(c1)OCCO2 | 0 | 0 | 0 | 0 | 36
COC1=C(c2ccccc2)C(=O)c2ccccc2C1=O | 0 | 0 | 0 | 0 | 32.1
CCCNC(=S)Nc1cccc(C(F)(F)F)c1 | 0 | 0 | 0 | 0 | 25.3
Cc1ccc(C)n1N1C(=O)/C(=C\c2ccc(Cl)cc2)SC1=S | 0 | 0 | 0 | 0 | 0
COc1cccc(OCCNC(=O)Nc2cc(F)c(F)cc2Cl)c1 | 0 | 0 | 0 | 0 | 25.3
O=C(NCC1CC1)c1onc(CSc2nc3ccccc3[nH]2)c1C(=O)NCC1CC1 | 0 | 0 | 0 | 0 | 26
COc1ccc(-c2oc3c(c2C(=O)OCCO)C(OCCCO)CCC3)cc1 (stereo not drawn) | - | - | - | - | 0
Cc1ccc2c(c1)-c1cc(C)nn1C(c1sccc1C)N2 (stereo not drawn) | 0 | 0 | 0 | 0 | 27.2
O=C(NC(=S)Nc1cccc(O)c1)C12CC3CC(CC(C3)C1)C2 | - | - | 0 | 0 | 0
COc1ccc(C2=C(N)c3ccccc3C2=O)cc1 | 0 | 0 | 0 | 0 | 0
CCOC(=O)c1c(NC(=O)c2cccc([N+](=O)[O-])c2C(=O)O)sc2c1CCCC2 | 0 | 0 | 0 | 0 | 0
CSc1ccccc1NC(=O)CN(C)C(=O)COc1cccc2cccnc12 | 0 | 0 | 0 | 0 | 27.4
CCN(CC)c1ccc2cc(NC(=O)CCC(=O)O)c(=O)oc2c1 | 0 | 0 | 0 | 0 | 50.0
